Shown are actives, neighbours in structure and some others; about 2.4% of the full set was active somewhere.
TRHR enhancer: allosterically enhances the human TRH receptor; enhancement, % at 2 µM; P34981; AID 493056; TRHR cells, fluo-8 calcium fluorescence, EC20 TRH enhancement; 360,000 compounds, 0.66% hits; in the data active = enhancement above about 30%; note: 0% is about no effect
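TRHR-expressing cells loaded with fluo-8 calcium dye were read kinetically (ex 480/em 530) during compound addition, then stimulated with an EC20 of TRH (10 nM final). Enhancement of the Gq-mediated intracellular calcium response was scored.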
GLP1R ag: agonists of human GLP-1 receptor | P43220 | Potency, µM (titrated, usually from 45.6 µM), without a hit: top-dose activation, most hits filed as activators | 380,000 compounds, 0.007% hits | AID 624172 | HEK293 GLP-1R CRE-luciferase, luminescence, 4-6 h; cells express a hypersensitive GLP-1R form; note: potency is the fitted concentration of half-maximal effect; % of control where 0% means no effect
HEK293 tox: cytotoxicity counter-screen for GLP-1 receptor inverse agonists | HEK293 cAMP-luciferase reporter cells, luminescence, 24 h | Potency, µM (highest dose often 38.3 µM), for inactives: at the top dose activity change, negative = inhibition, hits mostly inhibitors | 410,000 compounds, 0.13% hits | AID 624418;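 note: loss of luciferase light is scored as toxicity; potency is the fitted concentration of half-maximal effect; % is set by controls: 0 for no effect and ±100 for the full control effect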
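Compound-treated cells are incubated 24 hr at 37 deg C under 5% CO2 after a 12 hour attachment period, then luciferase detection reagent is added and luminescence is measured following 12 min at room temperature; lowered signal indicates toxicity.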
TRHR ag: TRH receptor (human) agonism. P34981. TRHR cells, calcium flux fluo-8, FDSS agonist mode. activation, % at 2 µM. 360,000 compounds, 0.18% hits; in the data active = activation above about 30%; note: 0% is about no effect
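Agonist-mode FDSS calcium read (Ex 480/Em 530, 1 s cycles) in 1536-well TRHR cells with fluo-8 dye, after 10-cycle baseline and 23 nL compound addition; TRH at EC20 (10 nM final) added afterwards for the enhancer phase.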
GLP-1R inv ag: GLP-1 receptor (human) inverse agonism | P43220 | HEK293 GLP-1R CRE-luciferase, luminescence, 24 h; GLP-1R form is constitutively active | Potency, µM (series often up to 38.3 µM), for the others: top-dose activity change, negative = inhibition, usual class: inhibitors | 410,000 compounds, 1.6% hits; note: potency is the fitted concentration of half-maximal effect; % is set by controls: 0 for no effect and ±100 for the full control effect; nearly all actives have a fitted effect of over 55% in size
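Constitutively active GLP-1R drives a cAMP-responsive luciferase in stably transfected HEK293 cells; test compounds are added after overnight (12 h) attachment and left 24 hr, and signal loss in luminescence marks inhibition.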
PTHR1 ag: PTHR1 (human) receptor agonism. Potency, µM (highest dose often 115 µM), without a hit: at the top dose activation, actives largely listed as activators. HEK293 GP2 PTHR1 cells, GloSensor cAMP luminescence, 1 h. Q03431. 410,000 compounds, 0.075% hits; note: potency is the fitted concentration of half-maximal effect; nearly all actives have a fitted effect of over 55% in size
Target sequence (Q03431 whole entry, looked up): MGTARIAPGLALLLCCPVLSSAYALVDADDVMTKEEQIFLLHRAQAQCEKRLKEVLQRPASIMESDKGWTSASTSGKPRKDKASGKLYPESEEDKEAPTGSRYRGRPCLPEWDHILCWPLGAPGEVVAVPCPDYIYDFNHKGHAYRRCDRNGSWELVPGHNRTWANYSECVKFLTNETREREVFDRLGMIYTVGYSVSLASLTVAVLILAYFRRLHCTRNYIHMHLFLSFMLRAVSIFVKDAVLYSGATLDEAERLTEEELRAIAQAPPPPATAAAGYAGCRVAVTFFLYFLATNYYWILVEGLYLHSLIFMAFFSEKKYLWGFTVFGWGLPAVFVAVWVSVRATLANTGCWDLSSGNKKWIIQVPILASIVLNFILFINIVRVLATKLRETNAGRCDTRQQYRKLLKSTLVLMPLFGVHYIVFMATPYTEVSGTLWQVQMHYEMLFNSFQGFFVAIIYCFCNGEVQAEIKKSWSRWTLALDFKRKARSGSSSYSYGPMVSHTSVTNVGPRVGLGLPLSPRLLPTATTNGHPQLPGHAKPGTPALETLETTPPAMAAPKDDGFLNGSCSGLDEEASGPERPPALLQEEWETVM
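HEK-293-derived GP2 cells expressing PTHR1 and a GloSensor cAMP reporter, 3,000/well, plated overnight, given luciferin plus IBMX (each 0.5 mM as added) for 1 h at 37 °C, then compound for 1 h at 37 °C. Luminescence was read after 15 min at room temperature.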
Active calls of the source: *; i = inactive; u = inconclusive; x = no result given; [ ] = remark or other dose. Unless noted, calls come from the whole dose curve; as a rule, active = well fitted curve in the direction sought with a large enough effect; inconclusive = small, poorly fitted or top-dose-only effect, or another doubt; inactive = no such curve, though single readings can be large; an effect the other way counts as inactive or inconclusive.

SMILES	TRHR enhancer	GLP1R ag	HEK293 tox	TRHR ag	GLP-1R inv ag	PTHR1 ag
CC1(C)CC(=O)c2cc(C(=O)NCc3ccco3)c(=O)n(-c3ccccc3)c2C1	3.0	15.1%	0.5%	-0.6	-28.7%	-13.0%[57.5 µM]
CCOc1ccc(NC(=O)CC2C(=O)N(c3ccc(F)cc3)C(=O)N2CCc2sccc2C)cc1 (configuration not stated)	41.5*	x	-17.8%	0.7	u	i
Cn1c2ccccc2c(=O)c2cc(C#CC3(O)CCCCC3)ccc21	1.1	-4.9%	-1.2%	-1.6	1µM*	-93.1%
CCOc1ccc2c(c1)c(=O)c(S(=O)(=O)c1ccc(Cl)cc1)cn2Cc1ccccc1C	40.3*	0.9%	13.2%	0.8	6.4%	-17.3%
C[C@]12CCC3C(CC[C@H]4CCCC[C@]34C)C1CC[C@@]2(O)CNCCO (some centres not stated)	-4.7	1.4%	18.2%	0.5	-27.1%	i
CC(C)Cc1ccc(CN2CCCC(NC(=O)c3ccoc3)C2)cc1 (configuration not stated)	-0.3	2.9%	u	-0.4	8.91µM*	-18.8%
COc1ccc(OC)c(S(=O)(=O)N2CCN(Cc3ccccc3)CC2)c1	30.5*	4.3%	2.0%	0.0	14.4%	i
CCOc1ccc(C(C(=O)NCC2CCCO2)N(CCc2cccc(C)c2)C(=O)c2snc(C(N)=O)c2N)cc1 (configuration not stated)	6.9	0.4%	u	-0.2	7.94µM*	-35.9%
CCCNC(=O)/C(C#N)=C1\N=C(NC(=O)c2cccs2)c2ccccc21	-3.3	-1.9%	11.9%	0.4	36.5%	-9.2%
Oc1ccc(CNc2ccccc2)c2cccnc12	-1.5	-10.3%	u	0.3	6.31µM*	i
COc1cccc(N2C(=O)CC(N3CCC(c4nc5ccccc5[nH]4)CC3)C2=O)c1 (configuration not stated)	14.4	-3.2%	-12.0%	-0.7	-4.3%	i
CC(=O)c1c(C)n(CC(=O)NCc2ccco2)c2ccccc12	35.1*	0.0%	0.4%	-0.2	5.9%	u
COc1ccc(OC)c(C=Nc2ccccc2-c2nc3ccccc3[nH]2)c1	-4.9	4.2%	-19.4%	-1.1	-19.9%	i
CCCCNC(=O)C1(C)CCCCN1Cc1ccccc1-c1ccccc1 (configuration not stated)	x	-5.0%	-6.9%	x	2.51µM*	-15.2%
Cc1cc(N2CCC(C)CC2)nc(-n2nc(C)cc2C)n1	0.0	11.2%	0.794µM*	-1.9	u	-8.8%
CCOC(=O)CC1C(=O)NCCN1c1nc2ccc(C)cn2c(=O)c1/C=C1\SC(=S)N(CC(C)C)C1=O (configuration not stated)	-5.2	11.4%	0.0%	62.6*	-15.1%	-8.3%
O=C(c1ccc2c(c1)CCN2S(=O)(=O)c1ccccc1)N1CCN(c2ccccc2)CC1	33.2*	30.3%	2.5%	0.3	2.2%	-29.0%
O=C(Cn1nnnc1-c1ccccc1F)Nc1ccc(OC(F)(F)F)cc1	-3.2	x	-1.6%	1.6	-13.8%	i
Nc1ccc2c(c1)OCCOCCOCCOCCOCCO2	0.8	-4.0%	1.2%	-0.5	9.9%	-23.5%
Cc1cccc(-c2nc(CN3CCCC(C(=O)NC4CCCCC4)C3)c(C)o2)c1 (configuration not stated)	3.0	3.9%	u	0.0	3.55µM*	u
CC(C)NC(=O)C1(C)CN(S(C)(=O)=O)CC(=O)N1C1CC1 (configuration not stated)	x	x	-17.5%	x	0.1%	-24.3%
CC1CC2(C)Oc3ccccc3CC2C(C)C1CNCCCN(C)C (configuration not stated)	-0.1	-7.9%	u	1.0	0.891µM*	-4.5%
CCS(=O)(=O)N1CCN(c2cc3c(cc2[N+](=O)[O-])n(C)c(=O)n3C)CC1	0.1	6.7%	6.9%	-0.4	2.4%	i
COc1cc(CNc2ccc(CNc3ncn[nH]3)cc2)ccc1OCc1ccccc1	-10.5	7.3%	-2.1%	0.5	2µM*	-48.0%
COc1ccc(S(=O)(=O)N2CCC(N3CCN(Cc4ccccc4)CC3)CC2)cc1	31.5*	14.1%	-7.6%	0.1	-27.9%	i

Bioassay records deposited in PubChem BioAssay by National Center for Advancing Translational Sciences (NCATS).
